Laboratory results as given in PubChem BioAssay AID651871 (Sanford-Burnham Center for Chemical Genomics, 2012).
Several values for one entry are separate records, joined by “and”; a condition that tells them apart may be missing. Identical values can stand only once.

tested on: H9c2; assay: cardiomyocyte survival under oxidative or metabolic stress – cell-based, panel, H9c2 and HL-1, ATP luminescence, set 2, SAR follow-up (AID 651871); settings: H9c2/HL-1 cardiomyocytes, 2-deoxyglucose stress, with 2-deoxyglucose; run 11, at 79 µM (top of the series);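 also: cells exposed to stressor for 2 h before ATP readout; reference of the scale not given here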

SMILES | activity (protection/inhibition)
COc1ccc2nc(-c3cc(OC)c(OC)c(OC)c3)cc(C(=O)NCC(=O)Nc3ccc(C(C)=O)cc3)c2c1 | 68.6%
COc1ccc2c(c1OC)C(=O)N1c3ccccc3C(=O)N(Cc3cccc(Cl)c3Cl)C21 (stereo not drawn) | 89.7% and 82.5% and -2.54%
CCOC(=O)c1cccc(NC(=O)CNC(=O)c2cc(-c3cc(OC)c(OC)c(OC)c3)nc3ccccc23)c1 | 112%
